PubChem BioAssay (Tox21)
Results filed as inconclusive are left out. A number with no mark means an inactive call. The call rests on the fitted dose curve.

assay: qHTS assay to identify small molecule agonists of the AP-1 signaling pathway - cell viability counter screen (AID 1159525); conditions: ME-180 (cervical carcinoma) AP-1-bla cells viability, ATP luminescence, 5 h; series mostly up to 76.8 µM; viability change, negative = cytotoxic: at the top concentration; further: nearly all actives have a fitted effect of over 55% in size
Source text: National Center for Advancing Translational Sciences [NCATS]
NIH Chemical Genomics Center [NCGC]
U.S. Environmental Protection Agency [EPA]
National Institutes of Environmental Health Sciences [NIEHS]
National Toxicology Program [NTP]
U.S. Food and Drug Administration [FDA]
Activator protein-1 (AP-1), a transcription factor, plays an important role in tumor genesis by regulating genes involved in cell proliferation, differentiation, apoptosis, and angiogenesis. AP-1 activity is induced by a complex network of signaling pathways that involves extracellular signals, such as growth factors. The AP-1 protein complex formed from c-Fos and c-Jun binding to the AP-1 response element results in transcriptional activation of genes containing such elements within their promoter.
Low molecular weight molecules have been discovered and developed to modulate various components of these signaling pathways, for example, MAP kinase inhibitors. However, many points of pathway modulation remain untested due to the lack of chemical probes making this signaling locus of general interest.
Using a beta-lactamase reporter-gene under control of the AP-1 response element, a cell-based assay [CellSensor(TM) AP-1-bla ME-180 developed by Invitrogen Corp.] was used to measure EGF-induced signaling. The Tox21 10K library compounds were measured for their ability to positively modulate the action of EC50 EGF on reporter gene activity. Compounds were screened in a 15-pt titration series in 1536-well format. The cytotoxicity of the Tox21 compound library against this cell line was tested in parallel by measuring the intra cellular ATP content in the same wells.
Tox21 Assay Protocol Summary:
2500 cells/5uL in Opti-MEM medium containing 0.5% dialyzed FBS, 0.1 mM NEAA, 1 mM sodium pyruvate and 10 mM HEPES was dispensed into 1536-well black wall/clear bottom plates using a Multidrop dispenser and cells were cultured at 37 degrees Celsius overnight. Next day 23 nL of compounds dissolved in DMSO, positive controls or DMSO were delivered to each well using a pin tool. The plates were incubated at 37 degrees Celsius for 5 hours. 1 uL of LiveBLAzerTM B/G FRET substrate (Solution A+B+C+D) was added to each well using a Flying Reagent Dispenser. After incubated at room temperature for 2.5 hours the plates were measured on an EnVision plate reader at Excitation 405nm, Emission1=460nm and Emission 2=530nm. The %Activity was determined from the ratio of 460nm/530nm.
After the plates were read for Beta-Lactamase assay on Envision; 3 ul Cell Titer Glo (Promega) was added to measure the cytotoxicity and the plates were then incubated at RT in dark for 30 min. The luminescence was read on ViewLux (Perkin Elmer, Shelton, CT) using 6 sec exposure. ViewLux data was expressed as relative luminescence units.
For primary data analysis, raw plate reads for each titration point were first normalized relative to […] EGF control (100%) and DMSO only wells (basal, 0%).
For primary data analysis for viability assay, raw plate reads for each titration point were first normalized Tetra n-octyl ammonium bromide control (-100%) and DMSO (control, 100%).

| SMILES | viability change, negative = cytotoxic |
| --- | --- |
| C[C@@H]1CN(c2c(F)c(N)c3c(=O)c(C(=O)O)cn(C4CC4)c3c2F)C[C@H](C)N1 | 1.46% [at 15.8 µM] |
| O=C(C(Cl)Cl)N1CCOC12CCCCC2 | -0.116% |
| CC(=O)Nc1ccc(C)c(Cl)c1 | 7.46% |
| CCN(CC)CCOc1ccc(Cc2ccccc2)cc1 | 1.14% [at 35.3 µM] |
| NNS(=O)(=O)c1ccc(Oc2ccc(S(=O)(=O)NN)cc2)cc1 | 7.02% |
| CC(CNC1CCCCC1)OC(=O)c1ccccc1 (stereo not given) | 4.9% [at 35.3 µM] |
| CCN[C@H]1CN(CCCOC)S(=O)(=O)c2sc(S(N)(=O)=O)cc21 | 1.5% [at 35.3 µM] |
| COC(=O)C(C)O (stereo not given) | 1.89% |
| CCC1(C)NC(=O)NC1=O (stereo not given) | -0.502% |
| CC(C)Nc1nc(N)nc(Cl)n1 | -0.676% |
| CC(C)(CO)[C@@H](O)C(=O)NCCC(=O)O | 0.878% |
| C=CCCCCCCCCO | 3.55% |
| Cc1ccc(C)c(N)c1 | 6.21% |
| CC(=O)N[C@@H](CC(C)C)C(=O)O | -1.35% [at 35.3 µM] |
| CC(=O)OC(C)OC(C)=O | 4.76% |
| CCC(=O)Nc1ccc(O)cc1 | 0.168% [at 35.3 µM] |
| CC/C=C\CCOC(=O)CCCCC | -10.8% |
| CCCNC(C)(C)COC(=O)c1ccccc1 | -4.57% [at 35.3 µM] |
| CN1[C@@H]2CC[C@H]1CC(OC(=O)c1c[nH]c3ccccc13)C2 (stereo not given in full) | 1.33% [at 35.3 µM] |
| COc1cc(N)c(Cl)cc1C(=O)NC1CCN(Cc2ccccc2)CC1 | 0.284% [at 35.3 µM] |

| SMILES | viability change, negative = cytotoxic |
| --- | --- |
| CC(C)(C)c1ccc(OC(=O)c2ccccc2O)cc1 | -17.1% |
| O=C(Cl)c1cccc([N+](=O)[O-])c1 | -15.3% |
| CN(C)Cc1ccccc1 | 0.928% |
| O=C(O)[C@@H]1CSCN1 | -0.494% [at 35.3 µM] |
| CN1C(=O)CC(c2ccccc2)C1=O (stereo not given) | -0.651% [at 35.3 µM] |
| Cc1nnc(SCC2=C(C(=O)O)N3C(=O)[C@@H](NC(=O)Cn4cnnn4)[C@H]3SC2)s1 | 0.873% [at 35.3 µM] |
| CC1=CC(=O)CC(C)(C)C1=O | -3.6% |
| CCCNC(C)C(=O)Nc1c(C)csc1C(=O)OC (stereo not given) | 0.447% [at 35.3 µM] |
| CC(C)NC[C@@H](O)COc1cccc2ccccc12 | 7.75% [at 35.3 µM] |
| CCCCC(=O)O[C@]1(C(=O)CO)[C@H](C)C[C@H]2[C@@H]3CCC4=CC(=O)C=C[C@]4(C)[C@@]3(F)[C@@H](O)C[C@@]21C | -8.35% [at 35.3 µM] |
| N#Cc1ccc(C(c2ccc(C#N)cc2)n2cncn2)cc1 | -4.06% [at 35.3 µM] |
| COC(=O)c1ccc(OC)cc1 | 3.2% |
| CCNCCO | -0.898% |
| Cc1ccc(C=O)s1 | -3.66% |
| CCCCOc1cc(C(=O)NCCN(CC)CC)c2ccccc2n1 | -3.54% [at 35.3 µM] |
| CCCc1c2oc(C(=O)O)cc(=O)c2cc2c(=O)cc(C(=O)O)n(CC)c12 | -2.45% [at 35.3 µM] |
| CC1(C)S[C@@H]2[C@H](NC(=O)C(C(=O)O)c3ccccc3)C(=O)N2[C@H]1C(=O)O (stereo not given in full) | 0.0328% [at 35.3 µM] |
| Cc1c(C(=O)NCCO)[n+](=O)c2ccccc2n1[O-] | 18.7% [at 35.3 µM] |
| CCOc1ccc(NC(N)=O)cc1 | -0.584% |
| CCCCC(CC)COC(=O)COc1cc(Cl)c(Cl)cc1Cl (stereo not given) | -4.4% |
